# Where “and” joins values, the source holds several entries; their conditions need not be identical. Identical values can stand only once. Results filed as inconclusive are left out. Calls of active or inactive are those of the source. The call rests on the fitted dose curve; in most records, active means well fitted inhibition curve with a large enough effect; inconclusive means small, poorly fitted or top-dose-only effect; inactive means flat fitted curve, though single readings scatter. Where a SMILES comes first, the peptide text is derived from it. Bridges are numbered along the chain shown (N, C = ends). [ ]: non-standard residue; d: D form. The star is where a group is joined. X2 = CC[C@H](C)CCCCC(=O)*; Dab = NCC[C@H](N)C(=O)O
# Tested on: KB-3-1
# Assay: Cytotoxic Profiling of Annotated Libraries Using Quantitative High-Throughput Screening (AID 1296008); further: nearly all actives have a fitted effect of over 60% in size
# Details: Five cell lines viability, CellTiter-Glo ATP luminescence, 48-72 h; max response: hits give low values
# Method in brief: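 Compounds were pin-transferred onto cells and incubated 48 or 72 hr at 37 degree Celsius, 95% humidity. CellTiter-Glo was added, plates sat 10 min at room temperature, then ATP-coupled luminescence was imaged as the viability read-out.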
# On the % scale 0 is the no-effect control and ±100 the full control effect; potency means the concentration at half of the fitted maximal effect.
SMILES,max response,Potency
CCCCCCCCCCCC(=O)OCC(O)CO (configuration not stated),4.65% (inactive),
CC(C)C[C@@H](NC(=O)[C@@H](O)[C@H](N)Cc1ccccc1)C(=O)O,11% (inactive),
COc1ccc(C(=O)/C(Br)=C\C(=O)O)cc1,19.2% (inactive),
CCCCC,7.19% (inactive),
C=CC1=C(C(=O)O)N2C(=O)[C@@H](NC(=O)/C(=N/OCC(=O)O)c3csc(N)n3)[C@H]2SC1 (stereo in doubt),-4.79% (inactive),
CC(C)CCC[C@@H](C)[C@H]1CC[C@H]2[C@@H]3CC[C@@H]4C[C@H](O)CC[C@]4(C)[C@H]3CC[C@]12C,-12.6% (inactive),
C=O,3.28% (inactive),
CC12CCC(C[N+](C)(CCC[N+](C)(C)C)C1)C2(C)C (configuration not stated),-0.0096% (inactive),
CC1CCCCN1CCCOC(=O)c1ccccc1 (configuration not stated),7.8% (inactive),
OC[C@H]1O[C@@](CO)(O[C@H]2O[C@H](CO)[C@@H](O)[C@H](O)[C@H]2O)[C@@H](O)[C@@H]1O,8.24% (inactive),
O=S(=O)(O)CC(S)CS (configuration not stated),3.44% (inactive),
NC[C@@H]1CC[C@@H](N)[C@@H](O[C@H]2[C@H](O)[C@@H](O[C@H]3O[C@H](CO)[C@@H](O)[C@H](N)[C@H]3O)[C@H](N)C[C@@H]2N)O1,0.761% (inactive),
Cc1ncc(C[n+]2csc(CCOP(=O)(O)O)c2C)c(N)n1,-2.14% (inactive),
CCCCC[C@H](O)/C=C/[C@H]1[C@H](O)CC(=O)[C@@H]1C/C=C\CCCC(=O)O,7.78% (inactive),
CN1c2c(nc(N)[nH]c2=O)NCC1CNc1ccc(C(=O)NC(CCC(=O)O)C(=O)O)cc1 (configuration not stated),9% (inactive),
COc1c(O[C@@H]2O[C@H](CO)[C@@H](O)[C@H](O)[C@H]2O)cc2c(c1OC)-c1ccc(SC)c(=O)cc1[C@@H](NC(C)=O)CC2,48.2% (inactive),
C=C1CC[C@H](O)C/C1=C\C=C1/CCC[C@]2(C)[C@@H]([C@H](C)CCCC(C)C)CC[C@@H]12,-5.93% (inactive),
Cc1c(N)nc([C@H](CC(N)=O)NC[C@H](N)C(N)=O)nc1C(=O)N[C@H](C(=O)N[C@H](C)[C@@H](O)[C@H](C)C(=O)N[C@H](C(=O)NCCc1nc(-c2nc(C(=O)NCCCCN=C(N)N)cs2)cs1)[C@@H](C)O)[C@@H](O[C@@H]1O[C@@H](CO)[C@@H](O)[C@H](O)[C@@H]1O[C@H]1O[C@H](CO)[C@@H](O)[C@H](OC(N)=O)[C@@H]1O)c1cnc[nH]1,-6.52% (inactive) and -5.98% (inactive),
O=C1CCC(=O)N1CO,-1.35% (inactive),

SMILES,max response,Potency
COC1=C(OC)C(=O)C(C/C=C(\C)CC/C=C(\C)CC/C=C(\C)CC/C=C(\C)CC/C=C(\C)CC/C=C(\C)CC/C=C(\C)CC/C=C(\C)CC/C=C(\C)CCC=C(C)C)=C(C)C1=O,-15.4% (inactive),
O=C(O)c1cc(O)c2c(c1)[C@H]([C@H]1c3cc(C(=O)O)cc(O)c3C(=O)c3c(O[C@@H]4O[C@H](CO)[C@@H](O)[C@H](O)[C@H]4O)cccc31)c1cccc(O[C@@H]3O[C@H](CO)[C@@H](O)[C@H](O)[C@H]3O)c1C2=O,-13.8% (inactive),
CC1=CC(=O)NS(=O)(=O)O1,-8.51% (inactive),
O=C(O[C@H]1CN2CCC1CC2)N1CCc2ccccc2[C@@H]1c1ccccc1,8.58% (inactive),
O=C1N=C2SCCN2C(=O)C1Cc1ccc(Cl)cc1 (configuration not stated),-9% (inactive),
Cc1cc(O)c2c(c1)O[C@@]1(C)CC[C@H]3C(C)(C)CCCC34CO[C@@H]2[C@H]41 (some centres not stated),-3.47% (inactive),
FC(F)OC(Cl)C(F)(F)F (configuration not stated),0.674% (inactive),
Cn1c(=O)c2c(ncn2CCOC(=O)C(C)(C)Oc2ccc(Cl)cc2)n(C)c1=O,-10.9% (inactive),
CCN1\C(=C/C=C/C=C/c2sc3ccccc3[n+]2CC)Sc2ccccc21,,9.2 µM (active)
O=C(CCCN1CCC(C(=O)c2ccc(F)cc2)CC1)c1ccc(F)cc1,33.7% (inactive),
CC(CNC(=O)c1cccnc1)NC(=O)c1cccnc1 (configuration not stated),-1.27% (inactive),
CC[C@@]1([C@@H]2O[C@@H]([C@H]3O[C@@](O)(CO)[C@H](C)C[C@@H]3C)C[C@@H]2C)CC[C@H]([C@]2(C)CC[C@]3(C[C@H](O)[C@@H](C)[C@@H]([C@@H](C)[C@@H](OC)[C@H](C)C(=O)O)O3)O2)O1 (stereo in doubt),-18.2% (inactive),
CC/C=C\C/C=C\C/C=C\CCCCCCCC(=O)O,-1.86% (inactive),
COc1cc2c(cc1OC)[C@@H](c1ccccc1)CN(C)CC2,-3.02% (inactive),
CC[C@H](C)CCCCC(=O)N[C@@H](CCN)C(=O)N[C@H](C(=O)N[C@@H](CCN)C(=O)N[C@H]1CCNC(=O)[C@@H]([C@H](C)O)NC(=O)[C@H](CCN)NC(=O)[C@H](CCN)NC(=O)[C@H](CC(C)C)NC(=O)[C@@H](CC(C)C)NC(=O)[C@H](CCN)NC1=O)[C@@H](C)O (X2-[Dab]T[Dab][Dab][Dab][dL]L[Dab][Dab][dT]; lactam 4-C),-9.96% (inactive),
NS(=O)(=O)c1cc2c(cc1Cl)NC(Cc1ccccc1)NS2(=O)=O (configuration not stated),-0.731% (inactive),
CO/N=C(\C(=O)N[C@@H]1C(=O)N2C(C(=O)O)=C(CSc3nc(C)c(CC(=O)O)s3)CS[C@H]12)c1csc(N)n1,2.01% (inactive),
Cc1ccc(S(=O)(=O)NC(=O)N[C@@H](C)Cc2ccccc2)cc1,4.03% (inactive),

# From PubChem BioAssay (NCATS)
